Data as given in the supplement of paper PMC11219838.
Unmarked numbers belong to inactive results.

Tested on: Meloidogyne hapla J2
Test: proportion of mobile M. hapla J2 relative to DMSO control (fraction of DMSO control); higher = more viable, less nematicidal, active = 0.7 or less
Settings: 60 µM; 5 days; temperature: 20 °C
Procedure: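 DODA library (846 commercial 1,3,4- and 1,2,4-oxadiazole compounds plus commercial nematicide controls) screened at a single dose of 60 µM (0.6% DMSO) in 96-well plates, two biological replicates. Read-outs: C. elegans N2 L1 survival/reproduction score at day 6, 20 °C (0: 0-10 worms, 1: 11-20, 2: 21-50, 3: >50, 4: overgrown/starved). C. elegans daf-2 dauer, D. dipsaci and M. hapla J2 mobility at day 5, 20 °C, and P. penetrans mobility at day 5, 20 °C, each relative to DMSO controls. M. hapla egg hatching at day 12, 25 °C, relative to the mean of 8 DMSO wells on the same plate.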

Structure (SMILES) | proportion of mobile M. hapla J2
O=C(CSc1nnc(-c2ccco2)o1)Nc1ccc(Br)cn1 | 0.756
Cc1cccc(-c2noc(COc3ccc(C)c(C)c3)n2)c1 | 1.04
Cc1ccc(-c2nnc(SCC(=O)Nc3cc(C)c(C)cc3Br)o2)cc1 | 0.792
C=CCOc1cccc(-c2nc(-c3cccnc3)no2)c1 | 1.03
Cc1cc(OCc2nc(-c3ccccc3)no2)ccc1Br | 0.932
Cc1cc(OCc2nc(-c3ccncc3)no2)cc(C)c1Br | 1.03
CCOC(=O)c1sc(NC(=O)CSc2nnc(-c3ccc(Cl)cc3)o2)c(C#N)c1C | 0.929
COc1cccc(-c2noc(COc3ccc4ccccc4c3)n2)c1 | 1.04
COc1ccc(Cl)cc1-c1noc(COc2ccc(Cl)cc2)n1 | 0.964
Cc1[nH]c2ccc(-c3nnc(SCC(=O)NCc4ccc(F)cc4)o3)cc2c1C | 0.865
CC(=O)Nc1ccc(NC(=O)c2ccccc2-c2nc(-c3ccccc3Cl)no2)cc1 | 0.866
c1ccc(-c2noc(COc3ccc4c(c3)CCCC4)n2)cc1 | 0.923
Cc1ccc(C(=O)CSc2nnc(-c3ccco3)o2)o1 | 0.906
O=C(Nc1ccccc1-c1nc(-c2ccncc2)no1)c1ccc(Cl)cc1 | 0.909
O=C(CSc1nnc(-c2ccccc2Cl)o1)NCc1ccco1 | 0.961
Cc1ccc(-c2nc(-c3ccc(Br)cc3)no2)cc1 | 0.916
COc1cccc(-c2noc(COc3ccc(C)c(C)c3)n2)c1 | 1.06
Cc1cc(OC(C)c2nc(-c3cccnc3)no2)ccc1Cl (stereo not given) | 0.862
Brc1ccccc1-c1nc(-c2ccccc2)no1 | 1.04
COc1cccc(-c2noc(-c3c(F)cccc3F)n2)c1 | 0.953

Structure (SMILES) | proportion of mobile M. hapla J2
COc1cccc(-c2nc(-c3ccc(Cl)cc3)no2)c1 | 1.04
Cc1nnc(CSc2nnc(-c3ccc(Cl)cc3)o2)o1 | 0.926
Cc1ccccc1-c1nnc(SCc2ccccc2Cl)o1 | 0.863
O=C(Nc1ccccc1-c1nc(-c2ccncc2)no1)c1ccccc1Cl | 0.979
CNC(=O)c1ccccc1-c1nc(-c2ccccc2Cl)no1 | 1
O=C(CSc1nnc(-c2ccc(Br)cc2)o1)Nc1nccs1 | 1.01
Cc1ccc(OCc2nc(-c3ccc(Cl)cc3)no2)c(C)c1 | 0.997
Cc1cccc(-c2nnc(SCC(=O)Nc3ccccc3C(C)C)o2)c1 | 0.892
COc1nc(-c2ccc(Cl)cc2)ccc1-c1noc(-c2ccncc2)n1 | 0.921
CCOc1ccc(-c2nc(-c3ccccc3C)no2)cc1 | 0.692 (active)
Cc1ccc(-c2noc(-c3ccc(C)cc3Cl)n2)cc1 | 0.893
CCCCC(=O)Nc1ccccc1-c1nc(-c2ccccn2)no1 | 1.06
O=C(CSc1nnc(-c2cccc(Br)c2)o1)c1ccc2c(c1)CCCC2 | 0.967
Cc1cccc(OC(C)c2nc(-c3cccnc3)no2)c1 (stereo not given) | 0.994
Cc1csc(NC(=O)CSc2nnc(-c3ccccc3Cl)o2)n1 | 0.849
COc1ccc(Cl)cc1-c1nc(-c2ccccc2C)no1 | 0.852
COc1cccc(-c2nnc(SCC(=O)Nc3cccc(C(F)(F)F)c3)o2)c1 | 1.01
Clc1ccc(-c2noc(COc3ccccc3Cl)n2)cc1 | 0.891
N#Cc1ccc(OCc2nc(-c3cccs3)no2)cc1 | 0.908
O=C(CSc1nnc(-c2ccc(Br)cc2)o1)Nc1ccc2ccccc2c1 | 0.866
